Reference: PubChem BioAssay (Tox21)
Results filed as inconclusive are left out. Calls of active or inactive are those of the source. Unless noted, calls follow the shape of the dose curve; as a rule, active = well fitted curve in the direction sought with a large enough effect in the repeat runs; inconclusive = weak or mixed curves; inactive = no such curve, though single readings can be large; an effect the other way counts as inactive or inconclusive.

Columns and labels:
[1] = qHTS assay to identify small molecule antagonists of the estrogen related receptor (ERR) signaling pathway - cell viability counter screen (AID 1224818)
In short: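 ERR cells, 2,000 per well, compound added after 6 h and incubated 17.5 h at 37 C. Viability read by CellTiter-Fluor fluorescence after a further 30 min at 37 C.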

[2] = qHTS assay to identify small molecule antagonists of the estrogen related receptor (ERR) signaling pathway (AID 1224819;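 also: luminescence from an ERR-driven luciferase reporter measured with One-Glo reagent; nearly all actives have a fitted effect of over 50% in size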)
In short: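 ERR reporter cell line (NTP) plated at 2,000 cells/well, settled 6 h at 37C/5% CO2, then exposed to LOPAC compounds for 18 h at 37C. One-Glo luciferase luminescence read after 30 min at room temperature.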

[3] = qHTS assay to identify small molecule agonists of the estrogen related receptor (ERR) signaling pathway (AID 1224820)
In short: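 Quantitative HTS of the LOPAC library used NTP ERR reporter cells treated 18 h at 37 C. Signal is luminescence after One-Glo addition and a 30 min room-temperature incubation.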

[4] = test system: estrogen-related receptor alpha (ERRalpha) with PGC-1alpha coactivator, human; assay: qHTS assay to identify small molecule antagonists of the estrogen related receptor signaling pathway with the pleiotropic PPARgamma coactivator (PGC) (AID 1224821; calls by dose curve;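 also: lower luminescence signal means antagonism of PGC/ERR signalling; nearly all actives have a fitted effect of over 50% in size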)
In short: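 Quantitative HTS for antagonism: PGC/ERR cells received compounds after 6 h attachment and were incubated 18 h at 37 C, with luminescence (One-Glo) as the endpoint.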

[5] = qHTS assay to identify small molecule antagonists of the estrogen related receptor signaling pathway with the pleiotropic PPARgamma coactivator (PGC) cell viability counter screen (AID 1224822)
In short: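 PGC/ERR cells rested 6 h, then compound-treated 17.5 h at 37 C. CellTiter-Fluor added for 30 min at 37 C, viability measured by fluorescence intensity.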

[6] = qHTS assay to identify small molecule agonists of the estrogen related receptor signaling pathway with the pleiotropic PPARgamma coactivator (PGC) (AID 1224823)
In short: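 Cell-based luciferase assay in the NTP-supplied PGC/ERR line, 2,000 cells/well; 18 h compound exposure at 37 C, luminescence after One-Glo.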

[7] = qHTS assay to identify small molecule antagonists of the estrogen related receptor (ERR) signaling pathway from Tox21 library - cell viability counter screen (AID 1224834); also: nearly all actives have a fitted effect of over 30% in size
In short: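 ERR reporter cells, 2,000 per well, rested 6 h, then exposed to compound in DMSO for 17.5 hours at 37 C. Viability read as fluorescence after 30 min with CellTiter-Fluor.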

[8] = qHTS assay to identify small molecule antagonists of the estrogen related receptor signaling pathway with the pleiotropic PPARgamma coactivator (PGC) from Tox21 10K library - cell viability counter screen (AID 1224840; active = well fitted cell-killing curve with a large enough effect in the repeat runs, not every such curve was filed as active; also: nearly all actives have a fitted effect of over 40% in size)
In short: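 PGC/ERR cells (2,000/well) plated 6 h, then compound-treated for 17.5 h at 37 C. Viability measured by CellTiter-Fluor fluorescence after 30 min at 37 C, multiplexed with the pathway assay.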

[9] = qHTS assay to identify small molecule antagonists of the estrogen related receptor signaling pathway with the pleiotropic PPARgamma coactivator (PGC) from Tox21 10K library (AID 1224841; call rule not given here; also: actives are mostly falling curves and most rising ones were filed inactive; nearly all actives have a fitted effect of over 50% in size)
In short: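 PGC/ERR cell line, 2,000 cells/well, pre-incubated 6 hours at 37 C, then exposed to compounds for 18 hours at 37 C; luciferase read with One-Glo luminescence after 30 min at room temperature.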

[10] = qHTS assay to identify small molecule antagonists of the estrogen related receptor (ERR) signaling pathway from Tox21 library (AID 1224848); also: nearly all actives have a fitted effect of over 50% in size
In short: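 Cells: ERR line, 2,000/well; 6 h preincubation 37 C/5% CO2. Cpd in DMSO via pin tool; 18 h, 37 C. ONE-Glo, 30 min RT, luminescence.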

[11] = qHTS assay to identify small molecule agonists of the estrogen related receptor (ERR) signaling pathway from Tox21 library (AID 1224849; calls by dose curve; also: nearly all actives have a fitted effect of over 15% in size); settings: ERR reporter cell line, ONE-Glo luciferase, 18 h; at 92.4 µM (top of the series) unless noted
In short: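 ERR reporter cells (NTP line) pre-incubated 6 hours at 37 C, then exposed to compounds for 18 hours at 37 C. ONE-Glo luciferase luminescence was read after 30 minutes at room temperature.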

[12] = molecular target: Acetylcholinesterase (Homo sapiens) (UniProt P22303); assay: Acetylcholinesterase (AChE) small molecule antagonists: colormetric cell-based qHTS assay (AID 1347395; calls by dose curve; also: nearly all actives have a fitted effect of over 30% in size)
Sequence of Acetylcholinesterase (Homo sapiens) (P22303 whole entry, looked up): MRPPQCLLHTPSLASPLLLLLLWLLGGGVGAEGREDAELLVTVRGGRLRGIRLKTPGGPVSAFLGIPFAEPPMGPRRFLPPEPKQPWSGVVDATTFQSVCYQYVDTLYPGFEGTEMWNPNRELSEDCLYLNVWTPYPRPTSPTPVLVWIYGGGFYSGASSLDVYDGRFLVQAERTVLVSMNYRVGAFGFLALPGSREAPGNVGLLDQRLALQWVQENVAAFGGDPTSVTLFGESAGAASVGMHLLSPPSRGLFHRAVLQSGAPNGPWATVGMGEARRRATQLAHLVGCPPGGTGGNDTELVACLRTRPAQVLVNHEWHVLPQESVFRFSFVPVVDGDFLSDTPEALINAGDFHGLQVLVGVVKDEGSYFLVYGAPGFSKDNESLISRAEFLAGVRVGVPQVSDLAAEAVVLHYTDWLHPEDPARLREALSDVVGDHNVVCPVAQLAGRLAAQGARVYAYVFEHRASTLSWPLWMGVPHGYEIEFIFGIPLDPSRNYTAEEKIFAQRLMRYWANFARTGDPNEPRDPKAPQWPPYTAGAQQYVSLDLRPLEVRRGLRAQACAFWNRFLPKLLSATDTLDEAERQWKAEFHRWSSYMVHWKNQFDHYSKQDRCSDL
In short: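 After overnight attachment at 37 C, SH-SY5Y cells get 30 min compound exposure; detection cocktail (acetylthiocholine, DTNB) then incubates 90 min at 37 C, and absorbance reflects AChE-generated thiocholine.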

[13] = molecular target: Acetylcholinesterase (Homo sapiens) (UniProt P22303); assay: Acetylcholinesterase (AChE) small molecule antagonists: enzyme-based qHTS assay (AID 1347397; calls by dose curve; also: nearly all actives have a fitted effect of over 55% in size); settings: Potency: AChE enzyme activity inhibition; outcome: AChE enzyme activity inhibition
In short: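 Recombinant human AChE, dispensed at 50 mU/mL, was preincubated with Tox21 10K compounds or DMSO vehicle for 30 min at room temperature. DTNB plus acetylthiocholine was then added, and thiocholine was measured colorimetrically after a further 10 min.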

[14] = molecular target: Acetylcholinesterase (Homo sapiens) (UniProt P22303); assay: Acetylcholinesterase (AChE) small molecule antagonists: fluorescence cell-based qHTS assay (AID 1347398; calls by dose curve; also: nearly all actives have a fitted effect of over 50% in size); settings: Potency: AChE activity; outcome: AChE activity
In short: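 Human SH-SY5Y cells were plated overnight at 37 C, exposed to compound for 30 min at 37 C, 5% CO2, then given acetylthiocholine plus Thiolite Green for 40 min at room temperature; thiocholine fluorescence (Ex/Em 490/520 nm) reports endogenous AChE activity.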

[15] = molecular target: Acetylcholinesterase (Homo sapiens) (UniProt P22303); assay: Acetylcholinesterase (AChE) small molecule antagonists: enzyme-based qHTS assay with human liver microsomes (AID 1347399; calls by dose curve; also: nearly all actives have a fitted effect of over 60% in size); settings: Potency: qHTS inhibition; outcome: qHTS inhibition
In short: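 Recombinant human AChE (50 mU/mL in the enzyme mix) and human liver microsomes (0.25 mg/mL final) were preincubated with compound and NADPH (0.25 mg/mL final) for 30 min at 37 C. Acetylthiocholine/DTNB was then added; thiocholine was read colorimetrically after 10 min at room temperature.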
% is scaled to controls: 0 for no effect and ±100 for the full control effect.

Oc1ccc2c3c1O[C@H]1c4[nH]c5c(c4C[C@@]4(O)[C@@H](C2)N(CC2CC2)CC[C@]314)C[C@@]1(O)[C@H]2Cc3ccc(O)c4c3[C@@]1(CCN2CC1CC1)[C@H]5O4
inactive: Potency [1] | Potency [2] | Potency [3] | Potency [4] | Potency [5] | Potency [6]

CN(C(=O)Cc1ccc(Cl)c(Cl)c1)C(CN1CCCC1)c1cccc(OCC(=O)O)c1 (stereo unspecified)
inactive: Potency [1] | Potency [2] | Potency [3] | Potency [4] | Potency [5] | Potency [6]

CCCN(CCC)[C@@H]1CCc2ccc(O)cc2C1
inactive: Potency [1] | Potency [2] | Potency [3] | Potency [4] | Potency [5] | Potency [6]

CCOC(=O)c1ncn2c1[C@@H]1CCCN1C(=O)c1cc(OC)ccc1-2
inactive: Potency [1] | Potency [2] | Potency [3] | Potency [4] | Potency [5] | Potency [6]

CC(N)C(=O)OC(C)(C)Cc1ccc(Cl)cc1 (stereo unspecified)
inactive: Potency [1] | Potency [2] | Potency [3] | Potency [4] | Potency [5] | Potency [6] | Potency [7] | Potency [8] | Potency [9] | Potency [10] | activity change, positive = activation [11] 8.82% [at 42.5 µM] | Potency [12] | Potency [13] | Potency [14] | Potency [15]

CCN(CC)c1ncnc2c1ncn2[C@@H]1O[C@H](COP(=O)(O)OP(=O)(O)C(Br)(Br)P(=O)(O)O)[C@@H](O)[C@H]1O
inactive: Potency [1] | Potency [2] | Potency [3] | Potency [4] | Potency [5] | Potency [6]

c1ccc2sc(C3(N4CCCCC4)CCCCC3)cc2c1
inactive: Potency [1] | Potency [2] | Potency [3] | Potency [4] | Potency [6]

C[C@@H]1O[C@H](C[N+](C)(C)C)C[C@H]1O
inactive: Potency [1] | Potency [2] | Potency [3] | Potency [4] | Potency [5] | Potency [6]
